Assay results as given in article PMC9838217, “Structure of SALL4 zinc finger domain reveals link between AT-rich DNA binding and Okihiro syndrome”.
Numbering of substitutions follows the chain as printed.

Columns and labels:
Assay in all cases: HT-SELEX; high values mean tight binding
Conditions in all cases: protein: recombinant; vector His6-GST; dsDNA, one strand shown
SALL4 ZFC4 WT (HT-SELEX) = target: T1, SALL4 ZFC4 WT (HT-SELEX) (Mus musculus, UniProt Q8BX22 870-940)
T1 sequence: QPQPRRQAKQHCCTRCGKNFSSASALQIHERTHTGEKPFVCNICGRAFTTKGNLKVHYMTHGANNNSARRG
Method in brief: (§1)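 For each canonical k-mer, binding signal is the read fraction as fold change versus the initial random library. Data came from up to 6 triplicate cycles in which purified recombinant mouse SALL4 zinc finger cluster 4 (residues 870–940, 1 µg) was incubated 10 min at room temperature with library DNA (1.5 µg first cycle, 200 ng later) in 100 µl of 10 mM Tris–HCl pH 7.5, 50 mM NaCl, poly(dI-dC), DTT, followed by Ni2+ bead capture, PCR amplification, MiSeq sequencing and a 6-mer scan.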

[1] = target: T2, SALL4 ZFC4 R900W (HT-SELEX) (Mus musculus, UniProt Q8BX22 870-940, R900W)
T2 sequence: T1 sequence with R31W
Method in brief: as §1

[2] = target: T3, SALL4 ZFC4 G921D (HT-SELEX) (Mus musculus, UniProt Q8BX22 870-940, G921D)
T3 sequence: T1 sequence with G52D
Method in brief: as §1

| Sequence | binding signal (SALL4 ZFC4 WT (HT-SELEX)) | binding signal [1] | binding signal [2] |
| --- | --- | --- | --- |
| AATCTC | 1.38 ± 0.0549 fold-change vs cycle 0 | 1.5 ± 0.0336 fold-change vs cycle 0 | 1.43 ± 0.0651 fold-change vs cycle 0 |
| CTATAA | 2.19 ± 0.104 fold-change vs cycle 0 | 1.95 ± 0.0822 fold-change vs cycle 0 | 1.74 ± 0.119 fold-change vs cycle 0 |
| CACTAG | 0.821 ± 0.0388 fold-change vs cycle 0 | 0.968 ± 0.0358 fold-change vs cycle 0 | 0.987 ± 0.027 fold-change vs cycle 0 |
| AGCGAA | 0.492 ± 0.0304 fold-change vs cycle 0 | 0.566 ± 0.0332 fold-change vs cycle 0 | 0.686 ± 0.0519 fold-change vs cycle 0 |
| AAGCCA | 0.541 ± 0.0136 fold-change vs cycle 0 | 0.628 ± 0.0233 fold-change vs cycle 0 | 0.751 ± 0.0535 fold-change vs cycle 0 |
| CTATTC | 1.3 ± 0.0236 fold-change vs cycle 0 | 1.46 ± 0.0185 fold-change vs cycle 0 | 1.39 ± 0.0918 fold-change vs cycle 0 |
| AAGCGA | 0.546 ± 0.0399 fold-change vs cycle 0 | 0.616 ± 0.0449 fold-change vs cycle 0 | 0.734 ± 0.0783 fold-change vs cycle 0 |
| CAACCG | 0.334 ± 0.0164 fold-change vs cycle 0 | 0.389 ± 0.015 fold-change vs cycle 0 | 0.509 ± 0.0746 fold-change vs cycle 0 |
| CTCTCC | 0.497 ± 0.0273 fold-change vs cycle 0 | 0.603 ± 0.0441 fold-change vs cycle 0 | 0.672 ± 0.0341 fold-change vs cycle 0 |
| ACTCAA | 1.26 ± 0.086 fold-change vs cycle 0 | 1.42 ± 0.0689 fold-change vs cycle 0 | 1.35 ± 0.0924 fold-change vs cycle 0 |
| AAATGT | 1.68 ± 0.0685 fold-change vs cycle 0 | 1.7 ± 0.0668 fold-change vs cycle 0 | 1.58 ± 0.133 fold-change vs cycle 0 |
| GATGAA | 1.45 ± 0.0431 fold-change vs cycle 0 | 1.54 ± 0.0399 fold-change vs cycle 0 | 1.43 ± 0.0787 fold-change vs cycle 0 |
| GAGTCA | 0.822 ± 0.0312 fold-change vs cycle 0 | 0.955 ± 0.0308 fold-change vs cycle 0 | 0.993 ± 0.0145 fold-change vs cycle 0 |
| GTATGA | 1.51 ± 0.0577 fold-change vs cycle 0 | 1.49 ± 0.0331 fold-change vs cycle 0 | 1.38 ± 0.0706 fold-change vs cycle 0 |
| CAGCAC | 0.3 ± 0.0076 fold-change vs cycle 0 | 0.335 ± 0.0156 fold-change vs cycle 0 | 0.476 ± 0.0603 fold-change vs cycle 0 |
| TACGAA | 1.17 ± 0.0583 fold-change vs cycle 0 | 1.27 ± 0.067 fold-change vs cycle 0 | 1.22 ± 0.0855 fold-change vs cycle 0 |
| ACATTG | 1.17 ± 0.0218 fold-change vs cycle 0 | 1.29 ± 0.0215 fold-change vs cycle 0 | 1.28 ± 0.0251 fold-change vs cycle 0 |
| ATCATG | 1.38 ± 0.03 fold-change vs cycle 0 | 1.48 ± 0.0158 fold-change vs cycle 0 | 1.4 ± 0.0239 fold-change vs cycle 0 |
| AATAAT | 4.57 ± 0.438 fold-change vs cycle 0 | 2.66 ± 0.189 fold-change vs cycle 0 | 2.27 ± 0.265 fold-change vs cycle 0 |
| ATATCA | 2.74 ± 0.247 fold-change vs cycle 0 | 2.05 ± 0.0942 fold-change vs cycle 0 | 1.83 ± 0.136 fold-change vs cycle 0 |
| GCTCAC | 0.361 ± 0.0205 fold-change vs cycle 0 | 0.415 ± 0.0136 fold-change vs cycle 0 | 0.554 ± 0.021 fold-change vs cycle 0 |
| CAGATG | 0.794 ± 0.0267 fold-change vs cycle 0 | 0.922 ± 0.0206 fold-change vs cycle 0 | 0.959 ± 0.0159 fold-change vs cycle 0 |
| AGTCCC | 0.468 ± 0.0376 fold-change vs cycle 0 | 0.54 ± 0.0297 fold-change vs cycle 0 | 0.65 ± 0.0407 fold-change vs cycle 0 |
| TAAAGA | 2.04 ± 0.114 fold-change vs cycle 0 | 2.15 ± 0.111 fold-change vs cycle 0 | 1.82 ± 0.201 fold-change vs cycle 0 |
| AAAAAA | 2.68 ± 0.235 fold-change vs cycle 0 | 1.98 ± 0.146 fold-change vs cycle 0 | 1.76 ± 0.185 fold-change vs cycle 0 |
| CACAAC | 0.647 ± 0.0332 fold-change vs cycle 0 | 0.72 ± 0.018 fold-change vs cycle 0 | 0.828 ± 0.0337 fold-change vs cycle 0 |
| AAGTAA | 2.17 ± 0.0689 fold-change vs cycle 0 | 2.26 ± 0.152 fold-change vs cycle 0 | 1.91 ± 0.204 fold-change vs cycle 0 |
| ACTTCG | 0.679 ± 0.0273 fold-change vs cycle 0 | 0.7885 ± 0.004 fold-change vs cycle 0 | 0.854 ± 0.0495 fold-change vs cycle 0 |
| CTCAAG | 0.858 ± 0.0354 fold-change vs cycle 0 | 1.02 ± 0.032 fold-change vs cycle 0 | 1.04 ± 0.0506 fold-change vs cycle 0 |
| AGATAA | 2.16 ± 0.129 fold-change vs cycle 0 | 2.17 ± 0.195 fold-change vs cycle 0 | 1.87 ± 0.206 fold-change vs cycle 0 |
